The panel holds about 83,000 compounds, 20% with a hit somewhere; the sample as a whole holds those more often.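 Growth was measured after 48 h exposure to one concentration of compound in 96-well plates. Values under 10 count as active.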 Values without a mark were called inactive. Active and inactive are the calls of the source.

These results are taken from PubChem BioAssay (NCI).

The subject of the first test is UO-31 renal. Description: NCI-60 one-dose screen, 48 h (100 = growth as untreated, 0 = no growth, -100 = all killed). Particulars: 10 µM unless noted.
Consider `CC(C)OC(=O)c1ccc([N+](=O)[O-])cc1`, for which the growth is 104%.

As for `COc1cc(CN2CCO[C@H](COc3cccc(F)c3)C2)ccc1Cl`, the growth was 45.6%.

`COc1cc(NC(C)CCCN)c2ncccc2c1Oc1ccc(Cl)cc1` (stereo not given): the growth was 41.5%.

Turning to `OC(c1cc(-c2ccc(C(F)(F)F)cc2)nc(-c2ccc(C(F)(F)F)cc2)c1)C1CCCCN1` (stereo not given), the growth was -83.6% (active).

Consider `C=CCn1c(C)nc2cc(Nc3nc(Nc4ccc5nc(C)n(CC=C)c5c4)nc4ccccc34)ccc21`, for which the growth is 89.3%.

On to `Fc1ccc2c(CN3CCO[C@H](COc4cccc(Cl)c4)C3)c[nH]c2c1`, for which the growth is 51.4%.

The next test concerns TK-10 renal. The test is described as above. Particulars: 10 µM unless noted.
As for `Cn1nc(C(F)(F)F)cc1-c1cc(Cl)c(OCc2ccc(Cl)cc2)c(-c2ccc(Cl)c(C(F)(F)F)c2)c1O`, the growth is 2.92% (active).

For the compound `CC(=O)O[C@H]1[C@H](CC#CC#CC[C@@H]2C[C@]3(C)[C@H]4CC=C5[C@H]6[C@@H](C)[C@H](C)CC[C@]6(C(=O)NCCN(CCN)CCN)CC[C@@]5(C)[C@]4(C)CC[C@H]3C(C)(C)[C@H]2OC(C)=O)C[C@]2(C)[C@H]3CC=C4[C@H]5[C@@H](C)[C@H](C)CC[C@]5(C(=O)NCCN(CCN)CCN)CC[C@@]4(C)[C@]3(C)CC[C@H]2C1(C)C`, the growth was 110%.

For `CC(=O)c1ccc(Nc2nc(Cl)nc(Oc3c(Cl)cccc3Cl)n2)cc1`, the growth was 115%.

For `Oc1[nH]c2ccccc2c1/C=c1/ccc2c(c1)N=C(c1ccc(C(F)(F)F)cc1)N=2`, the growth is 75.5%.

For the compound `Brc1cccc(-n2ncc3c(Nc4ccc(-c5nnc(-c6ccccc6)o5)cc4)ncnc32)c1`, the growth is 120%.

Turning to `CCNC(=S)N(Cc1ccccc1)Cc1ccccc1`, the growth was 106%.

In the case of `COc1cccc(CC(C)=C(c2ccc(OCCCN(C)C)cc2)c2ccc(OCCCN(C)C)cc2)c1`, the growth is -93% (active).

As to `N[C@@H](CO)C(=O)O`, the growth is 125%.

`O=C(c1ccc(C(F)(F)F)c(Cl)c1)N(Cc1ccc(Cl)cc1)c1ccc(-c2cc(C(F)(F)F)[nH]n2)c(O)c1`: the growth is 5.25% (active).

With `c1ccc(C(Nc2ccccn2)(c2ccccc2)c2ccccc2)cc1`, the growth was 85.5%.

In the case of `CC[C@H](Nc1nc(N)nc(N)c1Cl)c1nc2cccc(NCc3ccc(C(=O)NO)cc3)c2c(=O)n1-c1ccccc1`, the growth is -1.39% (active).

As for `N#Cc1nc(-c2ccc(Cl)cc2)cc(-c2ccc(Nc3nc(N4CCCCC4)nc(N4CCCCC4)n3)cc2)c1N`, the growth is 120%.

Consider `C#CC[C@@H]1C[C@]2(C)[C@H]3CC=C4[C@H]5[C@@H](C)[C@H](C)CC[C@]5(C(=O)NCCCCN)CC[C@@]4(C)[C@]3(C)CC[C@H]2C(C)(C)[C@H]1OC(C)=O`, for which the growth was 97.7%.

Regarding `Cn1nc(C(F)(F)F)cc1-c1c[nH]c(OCc2ccc(Cl)cc2)c(-c2ccc(Cl)c(C(F)(F)F)c2)c1=O`, the growth is 3.46% (active).

With `COc1ccc(NC(=O)c2ccc(C(F)(F)F)nc2Nc2ccc(Cl)cc2C)cc1Cl`, the growth is 60%.

On to `O=C(Cn1nncc1CN1C(=O)CSC1=O)Nc1ccc(F)cc1`, for which the growth is 97.9%.

For the compound `COc1ccc(NC(=O)/C=C/c2ccc(Cl)c(Cl)c2)cn1`, the growth is 78.3%.

As to `CCCCNCC(O)c1cc(-c2ccc(C(F)(F)F)cc2)nc(-c2ccc(C(F)(F)F)cc2)c1` (stereo not given), the growth is -94.4% (active).

As for `CCCc1cc2c(cc1CN(Cc1cc3c(cc1CCC)OCO3)C(=N)OCC)OCO2`, the growth is 72.9%.

Regarding `CCCNC(=S)N/N=C(\C)c1ccccn1`, the growth was 47.4%.

`C#CC[C@@H]1C[C@]2(C)[C@H]3CC[C@@H]4[C@H]5C(C(=C)C)CC[C@]5(C(=O)NCCCN5CCN(CCCN)CC5)CC[C@@]4(C)[C@]3(C)CC[C@H]2C(C)(C)[C@H]1OC(C)=O` (stereo not given in full): the growth was -91.5% (active).

`COc1cc2nccc(Oc3ccc(NC(=O)C4(C(=O)Nc5c(F)cc(F)cc5F)CC4)cc3)c2cc1Oc1ccc(N)cn1`: the growth was 84.5%.

Take `COc1ccc2[nH]c(C(=O)OCc3ccc4cccc(O)c4n3)cc2c1`: the growth was -89.2% (active).

As to `CCOCC(O)(c1ccc(Cl)cc1)c1ccc(Cl)cc1`, the growth is 110%.

As for `Cc1cc(C)cc(NC(=O)Cn2nncc2CN2C(=O)CSC2=O)c1`, the growth is 99.8%.

Consider `Cc1ccc(NC(=O)Cn2nncc2CN2C(=O)CSC2=O)cc1C`, for which the growth was 98.8%.

Regarding `COC(=O)/C=C/c1cc(OC(C)=O)c2c(c1)[C@@H](C(=O)OC)[C@H](c1ccc(OC(C)=O)c(OC(C)=O)c1)O2`, the growth is 48.5%.

`N=c1n(Cc2ccccc2)c(N)cc(=O)n1Cc1ccccc1`: the growth was 16.4%.

Turning to `CC(C)[C@H](CN)NC[C@H](C)NS(=O)(=O)c1ccc(C(C)(C)C)cc1`, the growth was 93.8%.

For the compound `COc1ccc(/C(=C\c2ccc3c(c2)OCO3)C(=O)Nc2nc3ccccc3s2)cc1`, the growth is 104%.

Consider `Cc1ccc(-c2cnc3sc4ccc(Cl)cc4n23)cc1`, for which the growth is 158%.

On to `COc1cc(C2Nc3ccccc3S2)cc(CN2CCOCC2)c1O` (stereo not given), for which the growth is 84.7%.

For `CC1=C(O)C(=O)C(c2c(C)cc(C)c(Br)c2C)=C(O)C1=O`, the growth was 73.6%.

For the compound `CC(C)OC(=O)c1ccc([N+](=O)[O-])cc1`, the growth was 113%.

With `COc1cc(CN2CCO[C@H](COc3cccc(F)c3)C2)ccc1Cl`, the growth was 46.9%.

With `COc1cc(NC(C)CCCN)c2ncccc2c1Oc1ccc(Cl)cc1` (stereo not given), the growth was 101%.

Turning to `OC(c1cc(-c2ccc(C(F)(F)F)cc2)nc(-c2ccc(C(F)(F)F)cc2)c1)C1CCCCN1` (stereo not given), the growth is -90.6% (active).

Turning to `C=CCn1c(C)nc2cc(Nc3nc(Nc4ccc5nc(C)n(CC=C)c5c4)nc4ccccc34)ccc21`, the growth is 130%.

For `Fc1ccc2c(CN3CCO[C@H](COc4cccc(Cl)c4)C3)c[nH]c2c1`, the growth is 22.1%.
